Experimental data from ChEMBL document CHEMBL4513216, “Probing the Open Global Health Chemical Diversity Library for Multistage-Active Starting Points for Next-Generation Antimalarials” (ACS Infect Dis, 2020).
Screen size: about 69,000 compounds; about 8,600 (12%) showed an effect of 50% or more. Shown is part of a subset that was picked to be rich in strong results.

Each compound was assayed on Plasmodium berghei (assay: Screen against P. berghei liver stage (PbLuc), transformed with Luciferase, at 10uM). Details: tested at 10 uM.
Assay type: functional, HepG2
In the case of O=C(c1cnc2ccc(F)cc2c1NCc1ccco1)N1CCCCC1, the INHIBITION was -6.73%. In the case of O=C(c1cncc(F)c1)N1CCC(c2ncc[nH]2)CC1, the INHIBITION was 31.2%. For Cc1cc(-c2cc(N)c(=O)n(CC(=O)NC3CCCCC3)n2)c(C)o1, the INHIBITION was 13.835%. In the case of CC(C)n1ccc2ccc(C(=O)NC3CN4CCC3CC4)cc21 (stereo not given), the INHIBITION was 58.2%. In the case of COc1ccnc(N2CCN(C(=O)c3csc(C)n3)CC2)n1, the INHIBITION was -12.6%. For COc1ccc(OC)c(-n2c(COC(C)C)n[nH]c2=O)c1, the INHIBITION was 45.4%. Compound O=C(NCc1csc(Br)c1)Nc1cn[nH]c1 has an INHIBITION of 17.5%. With Cc1occc1C(=O)N1CCC2(CCN(Cc3cccs3)C2)CC1 the INHIBITION was -33.9%. Compound CC1CCCCN1C(=O)c1nc2c(n1C(C)C)CCN(C(=O)C1CC1)C2 (stereo not given) has an INHIBITION of -0.554%. In the case of CCn1ncc2c1C(COCC1CC1)CN(C(=O)c1ccncn1)C2 (stereo not given), the INHIBITION was 26.4%. In the case of CCOCc1nc2c(c(NC(COC)c3ccccn3)n1)CCNCC2 (stereo not given), the INHIBITION was 8.31%. Compound CNc1nc(C(=O)N2C[C@@H]3CCN(C)[C@@H]3C2)cs1 has an INHIBITION of 55%. Cn1ccc2ccc(C(=O)NC3CCOC(C)(C)C3)cc21 (stereo not given) gave an INHIBITION of 11.7%. Work on CC(O)c1cccc(OCc2ccon2)c1 (stereo not given) yielded an INHIBITION of 74.3%. For NC(=O)CN1CCCC(C(=O)N2CCC(O)(Cc3ccccc3)CC2)C1 (stereo not given), the INHIBITION was 8.07%. COc1ccc(Cc2nnc(NC(=O)C3CC34CCC4)s2)cc1OC (stereo not given) gave an INHIBITION of 17.75%. In the case of O=C(O)c1cnc(N2CCC(O)CC2)nc1COc1cccc(F)c1, the INHIBITION was 6.67%. COCCCNc1cc(C)nn2cnnc12 gave an INHIBITION of 3.35%. With CC(C)CN1C(=O)CO[C@@H]2CN(C(=O)CC(F)(F)F)C[C@H]21 the INHIBITION was 54.1%. In the case of Cn1cc(NC(=O)c2cc3c(s2)CCCC3)cn1, the INHIBITION was -179%. For COc1cc(CNCC(O)c2ccc(F)cc2F)cc2c1OCO2 (stereo not given), the INHIBITION was 0.914%. CCn1ccnc1CN1CCN(CCC(=O)NC2CCCCC2)CC1 gave an INHIBITION of -1.65%. For N#Cc1ccc(NCCCN2C(=O)COc3ccccc32)nc1, the INHIBITION was 15.3%. For Cc1ccc(C(CNCc2ccc(C#N)cc2)N2CCOCC2)s1 (stereo not given), the INHIBITION was 69.7%. Compound Cc1cc(C(O)CCNC(=O)c2ccc(Cl)s2)c(C)o1 (stereo not given) has an INHIBITION of -1.04%. In the case of CCN1C[C@H]2C3(CCN(C(=O)NC(C)C)CC3)CC[C@@]2(C(=O)N(C)C)C1, the INHIBITION was 28.5%. Work on N#Cc1cccc(N2CCCC(CO)(Cc3ccccc3F)C2)n1 (stereo not given) yielded an INHIBITION of 23.5%. For Cc1noc(C)c1CCC(=O)N1CCCN(C)CC1, the INHIBITION was 1.7%. Cn1cnc(S(=O)(=O)N2CCSC3(CCCCC3)C2)c1 was tested, and the INHIBITION was -37.8%. For CCCn1cc(CN2CCCC2c2cccc(-n3ccnc3)n2)cn1 (stereo not given), the INHIBITION was 15.9%. Cc1ccc(CNCc2cc(Br)c3c(c2)OCO3)cc1 showed an INHIBITION of 45.4%. Cc1ccc(Cn2c(=O)[nH]c3cccnc3c2=O)cc1 gave an INHIBITION of -5.64%. CCS(=O)(=O)CC(=O)N1CCCC1c1noc(C2CC2)n1 (stereo not given) showed an INHIBITION of 13.9%. CC(C)NC(=O)N1CCC2(CC1)NC(=O)CC2c1ccncc1 (stereo not given) showed an INHIBITION of -3.51%. O=C(c1ccc2nccn2c1)N1CCCC1c1noc(C2CC2)n1 (stereo not given) showed an INHIBITION of 52.3%. Cc1cnn(CC2CCCN2c2ncnc3c2CCC3)c1 (stereo not given) gave an INHIBITION of -2.94%. Work on COc1ccc(-c2noc(CN3CCCC3Cn3cccn3)n2)cc1 (stereo not given) yielded an INHIBITION of 29.7%. Compound COCCOc1ccccc1C(=O)NCCN(C)C(C)C has an INHIBITION of 4.52%. Cn1ccc2c(C(=O)NC3CN4CCC3CC4)cccc21 (stereo not given) gave an INHIBITION of 32.2%. Work on OCC1(Cc2ccccc2F)CCCN(c2ccc3ccccc3n2)C1 (stereo not given) yielded an INHIBITION of 89.9%. O[C@@H]1CN(c2nc3ccccc3s2)CC[C@H]1c1ccc2c(c1)OCO2 gave an INHIBITION of 68.1%. For Cc1nc(C2CCN(c3ccccc3)CC2)no1, the INHIBITION was 32.8%. CCN(CCNC(=O)c1cccnc1OCCOC)C1CC1 gave an INHIBITION of 34.7%. Cn1cnc(S(=O)(=O)N2CC3(CCN(Cc4ccncc4)C3)C2)c1 showed an INHIBITION of 21.3%. c1coc(CN2Cc3ccnn3CC(COCC3CC3)C2)c1 (stereo not given) gave an INHIBITION of -47%. With CC(C)(O)CCc1cccc(C(=O)N2Cc3cnn(CCO)c3C2)c1 the INHIBITION was 14%. With Cc1nc(NCCC23CCCN2CCC3)cc(C2CCCNC2)n1 (stereo not given) the INHIBITION was -59.5%. CCN1CCN(S(=O)(=O)c2ncn(C)c2Cl)CC1 was tested, and the INHIBITION was -10.4%. Compound CNC(=O)c1ccnc(N2CCCC(COc3cccc(C)c3)C2)c1 (stereo not given) has an INHIBITION of 47.2%. CC(C(=O)NCC(C)(C)c1ccc2c(c1)OCO2)n1ccnc1 (stereo not given) gave an INHIBITION of 29.8%. In the case of Cc1cc(C2CCCN(Cc3cccnc3)C2)n[nH]1 (stereo not given), the INHIBITION was 59.1%. CC(c1ccccc1F)N(CC(N)=O)C1CC1 (stereo not given) was tested, and the INHIBITION was 72.1%. Compound CCc1[nH]c2c(CNc3cncc(C(=O)N(C)C)n3)cc(C)cc2c1C has an INHIBITION of 14.3%. With Cn1cnc(S(=O)(=O)N2CC3(CCN(CC4CC4)C3)C2)c1 the INHIBITION was 67.5%. With CCN(CC)CC1CN(Cc2cccc(C#N)c2)Cc2nccn2C1 (stereo not given) the INHIBITION was -16.9%. CCOC(=O)[C@]12CCCN(Cc3nccs3)C[C@H]1CN(S(C)(=O)=O)C2 was tested, and the INHIBITION was 5.96%. In the case of CNS(=O)(=O)CC(=O)N1CCCc2cc(C(C)C)ccc21, the INHIBITION was 39.7%. For CC(C)(C)c1nc(CC(=O)NCCC(=O)Nc2ccncc2)cs1, the INHIBITION was 45.4%. CCCc1nc(C(C)(C)NC(=O)C2CC(=O)N(CCOC)C2)no1 (stereo not given) gave an INHIBITION of -3.2%. With Cc1nn(C)c(C)c1C1CCCN1c1ncnc2sccc12 (stereo not given) the INHIBITION was 70.5%. O=C1NCCO[C@H]2CN(C(=O)Cc3ccco3)CC[C@@H]12 gave an INHIBITION of -2.26%. For CCc1[nH]c2c(CNc3cncc(C(=O)OC)n3)cc(C)cc2c1C, the INHIBITION was 45%. With CN(C)C(=O)N1CCC2(CC1)CN(CC1CC1)CC21CCNC1=O (stereo not given) the INHIBITION was -63.9%. Cc1cccc(N2CCN(C(=O)CC3(O)CCCC3)C(C)C2)n1 (stereo not given) was tested, and the INHIBITION was -24.2%. CN1CC(=O)N(C2CCNCC2)Cc2c(NC3CCC3)ncnc21 was tested, and the INHIBITION was -13%. Cc1nn(C)c(C)c1C1CCCN1C(=O)CCNS(C)(=O)=O (stereo not given) showed an INHIBITION of -37.7%. In the case of Cc1ccc(NC2CCN(C(=O)c3ccncc3)CC2)nn1, the INHIBITION was -39.7%. Compound Cc1cc(CN2CCN(C(=O)NCc3ccco3)CC2)no1 has an INHIBITION of 31.2%. CCOC(=O)[C@]12CCCN(Cc3cccs3)C[C@H]1CN(CCOC)C2 gave an INHIBITION of 33.5%. For CN(C)C(=O)c1cnn2c1OCCC2, the INHIBITION was 60.6%. CC[C@H](C)[C@H](NC(=O)c1cccc(-n2cnnn2)c1)C(=O)OC gave an INHIBITION of 30.5%. CC(Oc1ccc2c(c1)OCO2)C(=O)N1CCC(N2CCOCC2)CC1 (stereo not given) gave an INHIBITION of 63%. Compound CN(C)C(CNC(=O)OCC(F)(F)F)c1ccsc1 (stereo not given) has an INHIBITION of 44.3%. COCC1CN(c2ccc3c(Cl)ccnc3c2F)CCO1 (stereo not given) was tested, and the INHIBITION was 84.2%. In the case of CC(C)N1CCC2(CCNCC2)C1=O, the INHIBITION was -25.8%. In the case of Cc1ccccc1Oc1ncccc1CNS(C)(=O)=O, the INHIBITION was 0.139%. Work on Cc1cnn(CCNCc2ccc(OCc3csc(C)n3)cc2)c1 yielded an INHIBITION of -37.9%. N#Cc1ccc(C(=O)N2CCC(c3ncc[nH]3)CC2)cn1 showed an INHIBITION of 51.2%. With COC(=O)CC1CSCCN1C(=O)CCc1c(C)nn(C)c1C (stereo not given) the INHIBITION was 19.8%. CCO[C@H]1CC[C@H]2[C@H]1OCCN2CCOCc1ccccc1 gave an INHIBITION of 4.98%. For c1ccc(CN2CCOC3(CCN(c4ncccn4)CC3)C2)nc1, the INHIBITION was 14.2%. Cc1ccc(N2CCC3(CN(Cc4ccncc4)CCC3(F)F)C2)nn1 (stereo not given) showed an INHIBITION of 89.1%. COC(C)c1cccc(NCc2cccc(O)c2)c1 (stereo not given) showed an INHIBITION of -52.4%. CC(C)(C)OCCN1CCCC1c1nc(Cc2ccc(F)cc2)no1 (stereo not given) gave an INHIBITION of 10.6%. CN1CC(C(=O)NCc2cccnc2OCC(F)(F)F)CC1=O (stereo not given) was tested, and the INHIBITION was 44.9%. COc1ccccc1C(=O)C1CCCN(c2cc(C#N)ccn2)C1 (stereo not given) showed an INHIBITION of 18.5%. Compound C[C@@H]1CN(c2ccc(Cl)cn2)C[C@]1(C)O has an INHIBITION of 4.161%. For Cc1cc(C)n(CCCNC(=O)C(C)NC(=O)CC2CCCCC2)n1 (stereo not given), the INHIBITION was -7.98%. With O=C(c1ccccc1)N1CCOC2(CCN(Cc3cccs3)CC2)C1 the INHIBITION was -11%. Compound CC1(C)CN(C(=O)Nc2ccc(Cn3cccn3)cc2)CCO1 has an INHIBITION of 49.9%. Work on CC(C)(O)CCc1ccc(C(=O)N2CCN(CCS(C)(=O)=O)CC2)cc1 yielded an INHIBITION of 16.8%. Compound Cc1ccc(C(CNCc2ccncc2)N2CCOCC2)s1 (stereo not given) has an INHIBITION of -33.2%. Compound CC[C@H](C)[C@H](NC(=O)c1ccc(-n2cnnn2)cc1)C(=O)OC has an INHIBITION of 61.2%. In the case of COc1ccc(Cl)cc1-n1c(COC(C)C)n[nH]c1=O, the INHIBITION was 26.4%. For CC(c1ccccc1Cl)N(C(=O)CSCC(N)=O)C1CC1 (stereo not given), the INHIBITION was 30.4%. Cc1c(I)cccc1C(=O)NCc1ncc[nH]1 showed an INHIBITION of 57%. With Cc1nc(CN2CCC3(C2)CN(Cc2ccco2)C3)cs1 the INHIBITION was 56.6%. With CCc1nc(C2CCCN2C(=O)CCc2nc(C3CC3)no2)no1 (stereo not given) the INHIBITION was -9.19%. In the case of CCc1ccc(CCC(=O)NCc2nnc[nH]2)cc1, the INHIBITION was 24.5%. Work on Cc1cc(C(=O)NCc2ccc(F)cc2)c2c(C3CCNC3)noc2n1 (stereo not given) yielded an INHIBITION of 41.6%. CC(C)=CCN1CCc2onc(-c3ccc(F)c(F)c3)c2C1 gave an INHIBITION of 5.78%. Compound CCOC(=O)Cc1cs/c(=N/C(=O)COc2cnc(C)cc2O)[nH]1 has an INHIBITION of -1.45%. In the case of N#Cc1cnc(NCCCN2C(=O)COc3ccccc32)c(Cl)c1, the INHIBITION was -66.9%. CCCOc1cccc(OCc2ccon2)c1 gave an INHIBITION of 91.3%. For Cc1cccc(C)c1Oc1ncccc1CNC(=O)C1COC(=O)N1 (stereo not given), the INHIBITION was 53.8%.
